This excerpt belongs to a sample that is enriched for hits.
USP2a block: inhibitors of human ubiquitin-specific protease USP2a; O75604; USP2 core, Ub-CHOP2 coupled fluorogenic reporter, 485/531; Potency, µM (series often up to 38.3 µM), for the others: top-dose activity change, negative = inhibition, hits mostly inhibitors; 330,000 tested, 0.01% active; AID 463254;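 also: plate controls were DMSO wells for no effect and full inhibition by NEM control for full effect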
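Deubiquitinase activity read as fluorescence (485/531 nm) after Ub-CHOP2 cleavage activates the enterokinase reporter on its substrate; USP2 core 10nM, Ub-CHOP2 and substrate 25nM each, 30min compound preincubation then 60min RT; data normalized to NEM, curves fitted.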
ClpP mod: qHTS Assay for Activators of ClpP. purified B. subtilis ClpP, FRET peptide cleavage, 20 min. Potency, µM (titrated, usually from 57.5 µM), for the others: top-dose activity change, negative = active. 340,000 tested, 1.9% active. AID 651965, 2013; active = well fitted falling curve with a large enough effect; inconclusive = small, poorly fitted or top-dose-only effect; inactive = no such curve, though single readings can be large or run the other way; also: the source files actives as falling curves though it sought activators and does not explain the sign; nearly all actives have a fitted effect of over 65% in size
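Buffer: 100 mM Tris/HCl pH8, 100 mM KCl, 0.05% low protease BSA, 2.5% glycerol, 0.01% Tween-20. ClpP 10 microg/mL final; 20 min RT; delta FRET normalized to ADEP and DMSO controls.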
GALK inhibitor: blocks human galactokinase activity. P51570. Purified GALK, Kinase-Glo residual ATP luminescence. Potency, µM (highest dose often 57.5 µM), inactives show top-dose activity change, negative = inhibition, most hits filed as inhibitors. 270,000 tested, 0.007% active. AID 1868; also: % is scaled to controls: 0 for no effect and ±100 for the full control effect
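Luminescence from leftover ATP (Ultra-Glo luciferase/luciferin) served as read-out after a 1 h room-temperature reaction of 5 nM GALK with 35 uM ATP and 100 uM galactose.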
Eya2 phos inh: blocks the phosphatase activity of human Eya2; 330,000 tested, 0.006% active; O00167; Potency, µM (doses to about 76.9 µM), without a hit: at the top dose activity, negative = inhibition, actives largely listed as inhibitors; recombinant Eya2, OMFP fluorescence dephosphorylation (OMFP is methylfluorescein phosphate); also: % is scaled to controls: 0 for no effect and ±100 for the full control effect
Target sequence (O00167 whole entry, looked up): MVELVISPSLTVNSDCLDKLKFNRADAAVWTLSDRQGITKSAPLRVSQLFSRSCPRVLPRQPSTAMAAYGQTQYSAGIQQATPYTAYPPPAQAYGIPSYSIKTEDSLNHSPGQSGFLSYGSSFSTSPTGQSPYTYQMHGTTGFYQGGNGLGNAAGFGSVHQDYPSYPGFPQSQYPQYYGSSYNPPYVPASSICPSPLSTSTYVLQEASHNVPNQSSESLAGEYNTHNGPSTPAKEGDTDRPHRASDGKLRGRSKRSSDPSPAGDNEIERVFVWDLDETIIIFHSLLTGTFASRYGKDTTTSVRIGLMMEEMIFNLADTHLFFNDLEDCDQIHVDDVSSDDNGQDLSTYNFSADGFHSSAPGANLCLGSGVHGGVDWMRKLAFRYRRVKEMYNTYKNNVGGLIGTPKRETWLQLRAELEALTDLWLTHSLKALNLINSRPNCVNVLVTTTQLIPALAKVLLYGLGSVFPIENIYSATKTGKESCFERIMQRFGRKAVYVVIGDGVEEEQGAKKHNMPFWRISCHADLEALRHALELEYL
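Eya2 protein (added as 0.2 uM solution) was preincubated with compound for 10 min at ambient temperature in 50 mM HEPES pH 7.5, 50 mM NaCl, 5 uM MgCl2, 0.05% BSA, 1 mM DTT. OMFP (added at 50 uM) then reacted 10 min; fluorescence read at 485/525 nm.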
Starred values were filed as active, the others as inactive. Unless noted, calls follow the shape of the dose curve; as a rule, active = well fitted inhibition curve with a large enough effect; inconclusive = small, poorly fitted or top-dose-only effect, or effect the other way; inactive = flat fitted curve, though single readings scatter. Potency is read from the fitted curve at half-maximal effect.

What do the screens show for `CC1=C(C(=O)N(C)C)CC(CC(=O)NC2CCCC2)C(=O)N1Cc1ccccc1` (stereo not given)?
ClpP mod: 0%

Results for Cc1cc(C)c2oc(-c3ccc(NC(=O)c4cc(Br)ccc4Cl)cc3)nc2c1 ?
ClpP mod: 20µM*

What do the screens show for `O=C(CCC(=O)N1CCN(c2ccccc2F)CC1)c1ccc(Cl)s1`?
USP2a block: 4%; ClpP mod: 0%; Eya2 phos inh: -7%

What do the screens show for `COCc1c(C(=O)N/N=C(\C)c2ccc(Cl)s2)nnn1-c1nonc1N`?
USP2a block: 0%; ClpP mod: -13%; GALK inhibitor: -1%; Eya2 phos inh: 0%

Results for COC(=O)C1=CN(Cc2ccc(OC)c(OC)c2)C=C(C(=O)OC)C1c1ccccc1F ?
USP2a block: 1%; ClpP mod: 4%; GALK inhibitor: 6%; Eya2 phos inh: -7%

What do the screens show for `CC(C)=CCn1c2ccc(NC(=O)Nc3ccc(N(C)C)cc3)cc2c(=O)n1C`?
ClpP mod: -25%

What do the screens show for `CCN1CCc2c(sc3c2c(NCc2ccco2)nc2nnnn23)C1`?
USP2a block: 1%; ClpP mod: 13µM*; GALK inhibitor: 0%; Eya2 phos inh: 1%

How did Cc1cccc(C(=O)Nc2ccc(-c3nc4ccccc4s3)cc2Cl)c1 do in these assays?
ClpP mod: 25µM*

What do the screens show for `N#CC1(NC(=O)COc2ccc3ccc(=O)oc3c2)CCCCC1`?
USP2a block: 1%; ClpP mod: 35µM*; Eya2 phos inh: 8%

How did COc1ccc(C(C)C)cc1S(=O)(=O)N1CCC(C(=O)NCc2cccnc2)CC1 do in these assays?
USP2a block: 3%; GALK inhibitor: 0%; Eya2 phos inh: 1%

What do the screens show for `COc1nc(-c2ccccc2)ccc1-c1noc(-c2cccs2)n1`?
ClpP mod: 20µM*

Results for CC(=O)c1ccc2c(c1)Nc1ccccc1S2 ?
USP2a block: 4%; ClpP mod: 32µM*; GALK inhibitor: 0%; Eya2 phos inh: -3%

What do the screens show for `COCCn1c(-c2ccccc2Cl)nc2c(c(=O)c3ccccc3n2C)c1=O`?
USP2a block: 4%; ClpP mod: 18µM*; GALK inhibitor: 1%; Eya2 phos inh: 0%

How did Cc1nn(C)c(C(=O)N/N=C/c2ccncc2)c1Cl do in these assays?
USP2a block: 1%; ClpP mod: 1%; GALK inhibitor: -2%; Eya2 phos inh: -11%

How did O/N=C/c1cn(-c2ccccc2)nc1-c1ccc2c(c1)OCCO2 do in these assays?
USP2a block: 0%; ClpP mod: -4%; GALK inhibitor: 2%; Eya2 phos inh: -26%

How did COC(=O)c1ccc(/C=C/c2ccc3cccc(OC)c3n2)cc1 do in these assays?
USP2a block: 4%; ClpP mod: 13µM*; GALK inhibitor: -5%; Eya2 phos inh: -8%

How did Cc1cc2nc(/C=C/c3nc4cc(C)c(C)cc4[nH]3)[nH]c2cc1C do in these assays?
USP2a block: 2%; ClpP mod: -10%; GALK inhibitor: -2%; Eya2 phos inh: 3%

Results for c1ccc2c(c1)ccc1[nH]c3c(c12)CCCC3 ?
ClpP mod: 18µM*

What do the screens show for `CCOc1ccccc1N1CCN(C/C=C/c2ccc(N(C)C)cc2)CC1`?
USP2a block: -1%; ClpP mod: 28µM*; GALK inhibitor: 0%; Eya2 phos inh: 17%

Results for COCCn1cc(C(=O)NCc2ccco2)c2c3ccccc3n(C)c2c1=O ?
USP2a block: 2%; GALK inhibitor: -2%; Eya2 phos inh: -13%

Results for Cc1cc(C(=O)COC(=O)C2=NNC(=O)CC2)c(C)n1-c1ccc(OC(F)F)cc1 ?
USP2a block: -6%; ClpP mod: -11%; GALK inhibitor: 1%; Eya2 phos inh: -16%

How did CCOC(=O)c1nnn(-c2nonc2-n2cccc2)c1-c1cccc([N+](=O)[O-])c1 do in these assays?
USP2a block: 1%; ClpP mod: 28µM*; GALK inhibitor: 1%; Eya2 phos inh: -1%

Results for COCCn1c(SCc2ccc(Cl)cc2)nc2c1c(=O)[nH]c(=O)n2C ?
ClpP mod: -1%

How did COc1ccc(CNc2oc(-c3ccc(COc4ccccc4C)o3)nc2C#N)cc1 do in these assays?
ClpP mod: 4%

Results for CCOC(=O)c1c(-c2ccc(F)cc2)cn2ccccc12 ?
USP2a block: 5%; ClpP mod: 10µM*; GALK inhibitor: 0%; Eya2 phos inh: -2%

How did O=c1c2ccccc2[nH]c(=S)n1CCc1ccccc1 do in these assays?
USP2a block: 0%; ClpP mod: 7.1µM*; GALK inhibitor: -2%; Eya2 phos inh: -5%

What do the screens show for `COc1ccc(C2CC(c3cccs3)=NN2C(=O)CCC(=O)O)cc1` (stereo not given)?
USP2a block: 0%; ClpP mod: inconclusive; GALK inhibitor: -2%; Eya2 phos inh: 2%

How did CCOC(=O)c1ccc(CC(=O)c2oc3cc(O)ccc3c2C)o1 do in these assays?
USP2a block: 3%; ClpP mod: 32µM*; GALK inhibitor: 7%; Eya2 phos inh: 32%

What do the screens show for `O=C(NCCc1cccc(F)c1)C1CCC(=O)N(C2CCCCCC2)C1` (stereo not given)?
USP2a block: 2%; ClpP mod: -1%; Eya2 phos inh: 5%

How did O=c1c(Cl)c(NCCO)ncn1-c1ccccc1 do in these assays?
USP2a block: 0%; ClpP mod: 28µM*; GALK inhibitor: -2%; Eya2 phos inh: -4%

Results for COc1ccc(/C=N/Nc2nncn2N)cc1Br ?
USP2a block: inconclusive; ClpP mod: 16µM*; GALK inhibitor: 4%; Eya2 phos inh: -9%

What do the screens show for `O=C(NCc1ccccc1)C(c1cccnc1)N(C(=O)c1ccccn1)c1ccccc1F` (stereo not given)?
USP2a block: 1%; GALK inhibitor: 6%; Eya2 phos inh: -6%

How did COc1ccc(NC(=O)c2cc(-c3ccco3)nc3ccccc23)cc1 do in these assays?
ClpP mod: 0%

Results for CNC(=S)NNC(=O)Cc1ccc(O)cc1 ?
USP2a block: 2%; ClpP mod: inconclusive; GALK inhibitor: 1%; Eya2 phos inh: -2%

Results for Cc1ccc(C)c(N2CCN(C(=O)CCS(=O)(=O)c3cccc4nonc34)CC2)c1 ?
USP2a block: 1%; ClpP mod: 1%; GALK inhibitor: 0%; Eya2 phos inh: -14%
